Values joined by “and” are separate entries in the source; they are usually repeats but may differ in a detail not shown here. Equal values may be shown once. The panel holds about 79,000 compounds, 15% with a hit somewhere; the sample as a whole holds those more often. Some compounds were tested as several samples or in several runs, with calls that do not always agree. Active and inactive are the calls of the source. No stated cut-off is given here; in the data, active means growth inhibition above about 70%; inactive means the rest.
Columns and labels:
[1] = NCI Yeast Anticancer Drug Screen. Data for the rad52 strain (AID 147);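 further: 0% = growth of vehicle-treated control cultures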; settings: S. cerevisiae rad52 mutant growth inhibition, stronger effect = higher value
Procedure, shortened: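 Growth of repair-deficient yeast cells was compared between compound-treated and vehicle-treated cultures to give percent inhibition.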

[2] = NCI Yeast Anticancer Drug Screen. Data for the wt1 strain (AID 149);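 further: 0% = growth of vehicle-treated wt1 cultures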; settings: S. cerevisiae wt1 strain (SPY 50644) growth inhibition, stronger effect = higher value
Procedure, shortened: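 Measured: growth of wt1 yeast under compound versus vehicle treatment, reported as inhibition.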

[3] = NCI Yeast Anticancer Drug Screen. Data for the rad50EPP+ strain (AID 151);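 further: 0% = growth of vehicle-treated control cultures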; settings: S. cerevisiae rad50 mutant strain, stronger effect = higher value
Procedure, shortened: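 Measured: growth inhibition of rad50EPP+ yeast. Reference: vehicle-treated controls. Screen uses strains with defined genetic alterations in DNA damage repair or cell cycle control.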

[4] = NCI Yeast Anticancer Drug Screen. Data for the mgt1 strain (AID 153); settings: S. cerevisiae mgt1 mutant growth inhibition, stronger effect = higher value
Procedure, shortened: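 Compounds were applied to mgt1 mutant yeast, and growth was then compared against vehicle-treated control cultures to give percent inhibition.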

[5] = NCI Yeast Anticancer Drug Screen. Data for the rad50 strain (AID 155);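 further: 0% = growth of vehicle-only cultures of the same strain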; settings: S. cerevisiae rad50 strain growth inhibition, stronger effect = higher value
Procedure, shortened: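 Growth of the mutant yeast was measured after compound exposure and referenced to vehicle-treated cultures.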

[6] = NCI Yeast Anticancer Drug Screen. Data for the mec2-1 strain (AID 157); settings: S. cerevisiae mec2-1 strain, stronger effect = higher value
Procedure, shortened: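 Compounds were applied to mec2-1 yeast cells. Their growth was then compared with that of vehicle-treated cultures to give growth inhibition.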

[7] = NCI Yeast Anticancer Drug Screen. Data for the rad14 strain (AID 159);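 further: 0% = growth of vehicle-treated control cultures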; settings: S. cerevisiae rad14 strain growth inhibition, stronger effect = higher value
Procedure, shortened: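 Here, inhibition of yeast growth was measured after compound exposure, using a strain with a genetic defect in DNA damage repair and vehicle-treated cultures as the reference.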

[8] = NCI Yeast Anticancer Drug Screen. Data for the sgs1 mgt1 strain (AID 161);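 further: 0% = growth of cultures given vehicle only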; settings: S. cerevisiae sgs1 mgt1 strain, stronger effect = higher value
Procedure, shortened: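 Growth of a repair-deficient yeast mutant was monitored after compound treatment and expressed as inhibition relative to vehicle-treated cultures.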

[9] = NCI Yeast Anticancer Drug Screen. Data for the CLN2oe strain (AID 163);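 further: 0% = growth of vehicle-only control cultures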; settings: S. cerevisiae CLN2oe strain, stronger effect = higher value
Procedure, shortened: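 Cells of an engineered yeast line with disturbed cell-cycle regulation are treated with compound. Inhibition of growth is then calculated relative to the vehicle-treated reference.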

[10] = NCI Yeast Anticancer Drug Screen. Data for the cln2 rad14 strain (AID 165);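 further: 0% = growth equal to vehicle treated cultures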; settings: S. cerevisiae cln2 rad14 strain, stronger effect = higher value
Procedure, shortened: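 Strain: cln2 rad14 yeast, altered in cell cycle control and DNA damage repair. Read-out: growth inhibition vs vehicle.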

[11] = NCI Yeast Anticancer Drug Screen. Data for the bub3 strain (AID 167); settings: S. cerevisiae bub3 mutant strain, stronger effect = higher value
Procedure, shortened: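 Whole-cell yeast assay. The mutant strain was incubated with compounds, and growth inhibition was determined by comparison with vehicle-treated cells.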

[12] = NCI Yeast Anticancer Drug Screen. Data for the wt2 strain (AID 169);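 further: 0% = growth of vehicle-treated yeast cultures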; settings: S. cerevisiae wt2 strain growth inhibition, stronger effect = higher value
Procedure, shortened: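 Growth of compound-treated yeast is measured and expressed as inhibition relative to vehicle-only controls.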

[13] = NCI Yeast Anticancer Drug Screen. Data for the mlh1 strain (AID 171);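 further: 0% = growth of vehicle-treated control cultures of the same strain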; settings: S. cerevisiae mlh1 strain growth inhibition, stronger effect = higher value
Procedure, shortened: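 Test agents were incubated with yeast bearing a defined DNA damage repair or cell cycle control alteration; values are growth inhibition normalised to vehicle-treated cultures.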

[14] = NCI Yeast Anticancer Drug Screen. Data for the sgs1 strain (AID 173);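 further: 0% = growth of vehicle-only control cultures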; settings: S. cerevisiae sgs1 mutant, stronger effect = higher value
Procedure, shortened: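 Strain with an altered DNA repair or cell cycle pathway exposed to compound. Growth then measured. Value = inhibition versus vehicle control.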

[15] = NCI Yeast Anticancer Drug Screen. Data for the mlh1 rad18 strain (AID 175); settings: S. cerevisiae mlh1 rad18 strain growth inhibition, stronger effect = higher value
Procedure, shortened: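 A repair-deficient yeast strain is exposed to test compound, and growth is scored relative to vehicle-treated controls.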

[16] = NCI Yeast Anticancer Drug Screen. Data for the rad18 strain (AID 177); settings: S. cerevisiae rad18 mutant growth inhibition, stronger effect = higher value
Procedure, shortened: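 DNA-repair-defective yeast; compound treatment; growth inhibition scored against vehicle.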

[17] = at 5.0 µM (retest, dose inferred, filed as 0.5)
[18] = at 50.0 µM (retest, dose inferred, filed as 5.0)

SMILES: O=c1ccc2ccccc2c2ccccc12
- growth inhibition ([1]; at 1.2 µM): -49% (inactive)
- growth inhibition ([1]; at 3.7 µM): -33% (inactive)
- growth inhibition ([1]; at 11.0 µM): 52% (inactive)
- growth inhibition ([1]; at 33.0 µM): 97% (active)
- growth inhibition ([1]; at 100.0 µM): 99% (active)
- growth inhibition ([2]; at 1.2 µM): -17% (inactive)
- growth inhibition ([2]; at 3.7 µM): 18% (inactive)
- growth inhibition ([2]; at 11.0 µM): 76% (active)
- growth inhibition ([2]; at 33.0 µM): 98% (active)
- growth inhibition ([2]; at 100.0 µM): 99% (active)
- growth inhibition ([3]; at 1.2 µM): -4% (inactive)
- growth inhibition ([3]; at 3.7 µM): 13% (inactive)
- growth inhibition ([3]; at 11.0 µM): 46% (inactive)
- growth inhibition ([3]; at 33.0 µM): 95% (active)
- growth inhibition ([3]; at 100.0 µM): 99% (active)
- growth inhibition ([4]; at 1.2 µM): 3% (inactive)
- growth inhibition ([4]; at 3.7 µM): 21% (inactive)
- growth inhibition ([4]; at 11.0 µM): 79% (active)
- growth inhibition ([4]; at 33.0 µM): 99% (active)
- growth inhibition ([4]; at 100.0 µM): 99% (active)
- growth inhibition ([5]; at 1.2 µM): -13% (inactive)
- growth inhibition ([5]; at 3.7 µM): 7% (inactive)
- growth inhibition [5, 17]: -2% (inactive)
- growth inhibition ([5]; at 11.0 µM): 66% (inactive)
- growth inhibition ([5]; at 33.0 µM): 97% (active)
- growth inhibition [5, 18]: 98% (active)
- growth inhibition ([5]; at 50.0 µM): 90.9% (active)
- growth inhibition ([5]; at 100.0 µM): 97% (active)
- growth inhibition ([6]; at 1.2 µM): -3% (inactive)
- growth inhibition ([6]; at 3.7 µM): 22% (inactive)
- growth inhibition [6, 17]: 1% (inactive)
- growth inhibition ([6]; at 11.0 µM): 82% (active)
- growth inhibition ([6]; at 33.0 µM): 99% (active)
- growth inhibition [6, 18]: 99% (active)
- growth inhibition ([6]; at 50.0 µM): 93.9% (active)
- growth inhibition ([6]; at 100.0 µM): 100% (active)
- growth inhibition ([7]; at 1.2 µM): -9% (inactive)
- growth inhibition ([7]; at 3.7 µM): 1% (inactive)
- growth inhibition ([7]; at 11.0 µM): 63% (inactive)
- growth inhibition ([7]; at 33.0 µM): 98% (active)
- growth inhibition ([7]; at 100.0 µM): 97% (active)
- growth inhibition [8, 17]: 6% (inactive)
- growth inhibition [8, 18]: 98% (active)
- growth inhibition ([8]; at 50.0 µM): 91.6% (active)
- growth inhibition ([9]; at 1.2 µM): 20% (inactive)
- growth inhibition ([9]; at 3.7 µM): 25% (inactive)
- growth inhibition ([9]; at 11.0 µM): 87% (active)
- growth inhibition ([9]; at 33.0 µM): 100% (active)
- growth inhibition ([9]; at 100.0 µM): 100% (active)
- growth inhibition [10, 17]: 5% (inactive)
- growth inhibition [10, 18]: 99% (active)
- growth inhibition ([10]; at 50.0 µM): 90.4% (active)
- growth inhibition ([11]; at 1.2 µM): 5% (inactive)
- growth inhibition ([11]; at 3.7 µM): 47% (inactive)
- growth inhibition [11, 17]: 50% (inactive)
- growth inhibition ([11]; at 11.0 µM): 88% (active)
- growth inhibition ([11]; at 33.0 µM): 98% (active)
- growth inhibition [11, 18]: 99% (active)
- growth inhibition ([11]; at 50.0 µM): 90.6% (active)
- growth inhibition ([11]; at 100.0 µM): 98% (active)
- growth inhibition ([12]; at 1.2 µM): -27% (inactive)
- growth inhibition ([12]; at 3.7 µM): 2% (inactive)
- growth inhibition ([12]; at 11.0 µM): 69% (inactive)
- growth inhibition ([12]; at 33.0 µM): 98% (active)
- growth inhibition ([12]; at 100.0 µM): 99% (active)
- growth inhibition ([13]; at 1.2 µM): 15% (inactive)
- growth inhibition ([13]; at 3.7 µM): 55% (inactive)
- growth inhibition ([13]; at 11.0 µM): 83% (active)
- growth inhibition ([13]; at 33.0 µM): 99% (active)
- growth inhibition ([13]; at 100.0 µM): 99% (active)
- growth inhibition ([14]; at 1.2 µM): -2% (inactive)
- growth inhibition ([14]; at 3.7 µM): 12% (inactive)
- growth inhibition ([14]; at 11.0 µM): 69% (inactive)
- growth inhibition ([14]; at 33.0 µM): 98% (active)
- growth inhibition ([14]; at 100.0 µM): 98% (active)
- growth inhibition [15, 17]: 39% (inactive)
- growth inhibition [15, 18]: 99% (active)
- growth inhibition ([15]; at 50.0 µM): 90.9% (active)
- growth inhibition ([16]; at 1.2 µM): -4% (inactive)
- growth inhibition ([16]; at 3.7 µM): -3% (inactive)
- growth inhibition ([16]; at 11.0 µM): 76% (active)
- growth inhibition ([16]; at 33.0 µM): 97% (active)
- growth inhibition ([16]; at 100.0 µM): 97% (active)

SMILES: CC1=CC(=C(c2ccc(N)cc2)c2ccc(N)cc2)C=CC1=N
- growth inhibition ([1]; at 1.2 µM): 20% (inactive)
- growth inhibition ([1]; at 3.7 µM): 49% (inactive)
- growth inhibition ([1]; at 11.0 µM): 47% (inactive)
- growth inhibition ([1]; at 33.0 µM): 32% (inactive)
- growth inhibition ([1]; at 100.0 µM): 91% (active)
- growth inhibition ([2]; at 1.2 µM): 0% (inactive)
- growth inhibition ([2]; at 3.7 µM): -1% (inactive)
- growth inhibition ([2]; at 11.0 µM): 7% (inactive)
- growth inhibition ([2]; at 33.0 µM): 2% (inactive)
- growth inhibition ([2]; at 100.0 µM): 19% (inactive)
- growth inhibition ([3]; at 1.2 µM): 15% (inactive)
- growth inhibition ([3]; at 3.7 µM): 22% (inactive)
- growth inhibition ([3]; at 11.0 µM): 20% (inactive)
- growth inhibition ([3]; at 33.0 µM): 29% (inactive)
- growth inhibition ([3]; at 100.0 µM): 51% (inactive)
- growth inhibition ([4]; at 1.2 µM): -9% (inactive)
- growth inhibition ([4]; at 3.7 µM): 1% (inactive)
- growth inhibition ([4]; at 11.0 µM): -8% (inactive)
- growth inhibition ([4]; at 33.0 µM): 4% (inactive)
- growth inhibition ([4]; at 100.0 µM): 76% (active)
- growth inhibition ([5]; at 1.2 µM): -2% (inactive)
- growth inhibition ([5]; at 3.7 µM): 17% (inactive)
- growth inhibition [5, 17]: 21% (inactive) and 1% (inactive)
- growth inhibition ([5]; at 11.0 µM): 17% (inactive)
- growth inhibition ([5]; at 33.0 µM): 7% (inactive)
- growth inhibition [5, 18]: 38% (inactive) and 93% (active)
- growth inhibition ([5]; at 50.0 µM): 32.7% (inactive) and 35.3% (inactive)
- growth inhibition ([5]; at 100.0 µM): 82% (active)
- growth inhibition ([6]; at 1.2 µM): 7% (inactive)
- growth inhibition ([6]; at 3.7 µM): 2% (inactive)
- growth inhibition [6, 17]: 14% (inactive) and -7% (inactive)
- growth inhibition ([6]; at 11.0 µM): -1% (inactive)
- growth inhibition ([6]; at 33.0 µM): -6% (inactive)
- growth inhibition [6, 18]: 89% (active) and 80% (active)
- growth inhibition ([6]; at 50.0 µM): 58.7% (inactive) and 12.3% (inactive)
- growth inhibition ([6]; at 100.0 µM): 73% (active)
- growth inhibition ([7]; at 1.2 µM): -9% (inactive)
- growth inhibition ([7]; at 3.7 µM): 0% (inactive)
- growth inhibition ([7]; at 11.0 µM): -4% (inactive)
- growth inhibition ([7]; at 33.0 µM): -4% (inactive)
- growth inhibition ([7]; at 100.0 µM): 74% (active)
- growth inhibition [8, 17]: 15% (inactive) and 2% (inactive)
- growth inhibition [8, 18]: 30% (inactive) and 50% (inactive)
- growth inhibition ([8]; at 50.0 µM): 59.5% (inactive) and 48.1% (inactive)
- growth inhibition ([9]; at 1.2 µM): 22% (inactive)
- growth inhibition ([9]; at 3.7 µM): 43% (inactive)
- growth inhibition ([9]; at 11.0 µM): 39% (inactive)
- growth inhibition ([9]; at 33.0 µM): 23% (inactive)
- growth inhibition ([9]; at 100.0 µM): 78% (active)
- growth inhibition [10, 17]: 1% (inactive) and -1% (inactive)
- growth inhibition [10, 18]: 42% (inactive) and 61% (inactive)
- growth inhibition ([10]; at 50.0 µM): 34% (inactive) and -84.5% (inactive)
- growth inhibition ([11]; at 1.2 µM): -12% (inactive)
- growth inhibition ([11]; at 3.7 µM): 8% (inactive)
- growth inhibition [11, 17]: 18% (inactive) and -1% (inactive)
- growth inhibition ([11]; at 11.0 µM): 8% (inactive)
- growth inhibition ([11]; at 33.0 µM): 12% (inactive)
- growth inhibition [11, 18]: 90% (active) and 76% (active)
- growth inhibition ([11]; at 50.0 µM): 58.8% (inactive) and 24.9% (inactive)
- growth inhibition ([11]; at 100.0 µM): 88% (active)

Source: PubChem BioAssay (NCI)
